From PubChem
Only some compounds are listed: those with a hit (about 11% of all), similar ones and a draw of the others.
HEK293 tox: kills HEK 293 cells. HEK 293 viability, ATP luminescence (CellTiter-Glo), 48-72 h. Potency, µM (top dose mostly 115 µM), for the others: top-dose activity change, negative = cytotoxicity, hits mostly inhibitors. 94,000 compounds, 6.6% hits. AID 1345083; active = well fitted curve in the direction sought with a large enough effect; inconclusive = small, poorly fitted or top-dose-only effect, or another doubt; inactive = no such curve, though single readings can be large; an effect the other way counts as inactive or inconclusive; also: % is scaled to controls: 0 for no effect and ±100 for the full control effect; nearly all actives have a fitted effect of over 60% in size
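Viability of HEK 293 cells, plated at 250 cells/well, was judged by cellular ATP after compound treatment for 48 or 72 hr. Luminescence was imaged 10 min after CellTiter-Glo addition at room temperature.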
FLuc inh: Photinus pyralis luciferase inhibition. 76,000 compounds, 2.5% hits. purified P. pyralis luciferase, luminescence, biochemical. P08659. Potency, µM (series often up to 115 µM), most hits filed as inhibitors. AID 1347043; active = well fitted curve in the direction sought with a large enough effect; inconclusive = small, poorly fitted or top-dose-only effect, or another doubt; inactive = no such curve, though single readings can be large; an effect the other way counts as inactive or inconclusive; also: % is scaled to controls: 0 for no effect and ±100 for the full control effect; nearly all actives have a fitted effect of over 65% in size
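Purified 10nM P. pyralis luciferase with 10uM D-luciferin and 10uM ATP in 50mM Tris acetate pH 7.5, 10mM Mg acetate, 0.01% Tween-20, 0.05% BSA. qHTS titration; luminescence read by CCD imager.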
hNpr1 antagonist: human Npr1 receptor antagonism. P16066. HEK293 hNpr1 GloSensor cGMP, ANP-stimulated luminescence. Potency, µM (titrated, usually from 46.3 µM), without a hit: at the top dose activity change, negative = inhibition, actives largely listed as inhibitors. 76,000 compounds, 1.6% hits; also: % is scaled to controls: 0 for no effect and ±100 for the full control effect; nearly all actives have a fitted effect of over 60% in size
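HEK293 cells stably expressing human Npr1 and cGMP GloSensor pGS-40F, loaded 2 h with 2% GloSensor reagent, given compound 30 min at room temperature. Luminescence read before and 20 min after 0.1 nM hNppA.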
NIH3T3 tox: kills NIH 3T3 cells; NIH 3T3 viability, CellTiter-Glo ATP luminescence, 48-72 h; Potency, µM (top dose mostly 96.7 µM), inactives show at the highest dose activity change, negative = cytotoxicity, usual class: inhibitors; 94,000 compounds, 4.3% hits; AID 1345082; active = well fitted curve in the direction sought with a large enough effect; inconclusive = small, poorly fitted or top-dose-only effect, or another doubt; inactive = no such curve, though single readings can be large; an effect the other way counts as inactive or inconclusive; also: % is scaled to controls: 0 for no effect and ±100 for the full control effect; nearly all actives have a fitted effect of over 55% in size
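Cells were seeded at 400 per well, treated with pin-transferred compound, and kept 48 or 72 hr at 37 °C before CellTiter-Glo addition and luminescence imaging of cellular ATP.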
NPR1 antag cnf: hNpr1 antagonism, confirmation assay; shares compounds with hNpr1 antagonist; HEK293 hNpr1 cGMP GloSensor luminescence, ANP-stimulated; Potency, µM (highest dose often 57.6 µM), for inactives: at the highest dose activity change, negative = inhibition, usual class: inhibitors; 1,400 compounds, 76% hits; AID 1347044; also: nearly all actives have a fitted effect of over 70% in size
NPR2 antag: antagonizes human Npr2, subtype selectivity check | HEK293 hNpr2 GloSensor cGMP luminescence, CNP-stimulated | shares compounds with hNpr1 antagonist | 1,400 compounds, 67% hits | Potency, µM (titrated, usually from 57.6 µM), inactives show at the top dose activity change, negative = inhibition, most hits filed as inhibitors | AID 1347046; also: nearly all actives have a fitted effect of over 70% in size
FLuc counter: counter-screen for Npr1 antagonists: firefly luciferase inhibitors; AID 1347047; purified FLuc enzyme, luminescence, Km substrate; Potency, µM (titrated, usually from 57.6 µM), inactives show at the top dose activity change, negative = inhibition, most hits filed as inhibitors; 1,400 compounds, 0.7% hits; shares compounds with hNpr1 antagonist; active = well fitted curve in the direction sought with a large enough effect; inconclusive = small, poorly fitted or top-dose-only effect, or another doubt; inactive = no such curve, though single readings can be large; an effect the other way counts as inactive or inconclusive; also: series mostly up to about 58 µM; 0% is about no effect
GloSensor cGMP: reduces cGMP signal in GloSensor control cells; Potency, µM (series often up to 57.6 µM), for the others: at the highest dose activity change, negative = inhibition, most hits filed as inhibitors; HEK293 GloSensor cGMP, SNP-stimulated, luminescence; 1,400 compounds, 69% hits; shares compounds with hNpr1 antagonist; also: % is scaled to controls: 0 for no effect and ±100 for the full control effect; nearly all actives have a fitted effect of over 70% in size
* hit, by the source's call; i = inactive; ? = inconclusive; / = no result shown; [ ] = dose if it differs, or a comment. Unless noted, calls follow the shape of the full dose curve. Potency is read from the fitted curve at half-maximal effect.

SMILES | HEK293 tox | FLuc inh | hNpr1 antagonist | NIH3T3 tox | NPR1 antag cnf | NPR2 antag | FLuc counter | GloSensor cGMP
CC(=O)Nc1ccccc1-c1c(C)nn2c1N(C(=O)c1ccc(Oc3ccccc3)cc1)CCC2 | ? | i | 11µM* | ? | 19µM* | 17µM* | 1% | 17µM*
N#Cc1cccc(-c2ccnc(N[C@H]3CO[C@H]4[C@@H]3OC[C@H]4OC(=O)Nc3ccccc3)n2)c1 | -28% | ? | -10% | -12% | / | / | / | /
Cc1ccccc1-c1cnc2[nH]cc(CC(=O)N3CCCC3)c2c1 | 89µM* | i | 3.5µM* | ? | 7.9µM* | 11µM* | -5%[86.2 µM] | 7µM*
C#CCNC(=O)c1nc(-c2c(C)cccc2C)c2ccccn12 | ? | i | -6%[70.6 µM] | ? | / | / | / | /
CCOc1ccccc1C(=O)N1CCC(n2cc(-c3nc(-c4ccccc4)no3)nn2)CC1 | 40µM* | i | ? | ? | 24µM* | ? | -21% | ?
O=C(N[C@H]1CO[C@H]2[C@@H]1OC[C@@H]2n1nnnc1Oc1ccc(-n2ccnc2)cc1)c1ccc(C(F)(F)F)cc1 | 35µM* | i | 11µM* | -33% | 17µM* | 14µM* | 2% | 15µM*
Clc1ccc(C2Cn3nnc(-c4nc(C5CC5)no4)c3CO2)cc1 (centres undefined) | ? | i | ? | ? | ? | -22% | 4% | 1%
O=C(CC1=CCCCC1)N1CC(c2noc(C3CCCN3CC3CC3)n2)C1 (centres undefined) | ? | i | 7% | -2% | / | / | / | /
COc1cc(OC)c(NC(=O)Cn2c(N(C)Cc3ccccc3)nc(C)cc2=O)cc1Cl | 22µM* | i | 10µM* | ? | 22µM* | 22µM* | -2% | 19µM*
CC(C)c1cc(C(=O)NC2CCN(c3ncccc3C#N)CC2)n(C)n1 | ? | i | 7.1µM* | ? | 8.6µM* | 12µM* | 1% | 7.7µM*
COCCNc1nccc(C2(c3ccccc3Cl)CCNCC2)n1 | ? | i | 2% | -20% | / | / | / | /
O=C(c1ccc(C(F)(F)F)cc1)N1CCC2(CC1)CC(=O)N(c1ccccc1)c1ccccc1O2 | ? | i | 14% | ? | / | / | / | /
COc1ccc(-c2noc([C@@H]3C[C@@H](O)CN3Cc3ccc(CO)o3)n2)cc1 | -21%[172 µM] | ? | ? | -27%[174 µM] | / | / | / | /
O=C(Nc1cccc(-c2nnc3n2CCCC3)c1)C1CCCCC1 | -2% | i | -8% | -21% | / | / | / | /
O=C(c1ccccc1)N1CCC2(CC1)N=C(c1ccc(Br)cc1)NO2 | ? | i | 16µM* | ? | 27µM* | ? | 1% | ?
COc1ccc(OC)c(S(=O)(=O)N[C@H]2CO[C@H]3[C@@H]2OC[C@H]3OC(=O)Nc2cccc(C(F)(F)F)c2)c1 | ? | i | 13µM* | ? | 27µM* | 22µM* | 2% | 27µM*
CCN(CC)Cc1nc(C2(O)CCN(C3CCC3)CC2)cs1 | ? | i | 2%[70.6 µM] | -16%[174 µM] | / | / | / | /
O=c1[nH]c(C2CCCN(Cc3cccc(Cl)c3)C2)nc2ccc(F)cc12 (centres undefined) | ? | i | -20% | ? | / | / | / | /
N#Cc1cccc(CN2CCOC[C@H]2c2ncc(-c3ccc(Cl)s3)[nH]2)c1 | ? | i | 28µM* | ? | 40µM* | ? | -2%[86.2 µM] | ?
O=C(c1ccccc1F)N1CCN(C(=O)c2nnn3c2COC(c2ccc(Cl)cc2)C3)CC1 (centres undefined) | ? | i | 14µM* | ? | 27µM* | ? | 2% | ?
